Screening results (PubChem BioAssay)
This is one part of a sample in which hits are shown more often than they occur.
TNAP act DEA: activates human TNAP at intermediate phosphate acceptor concentration; 64,000 tested, under 10 active; purified TNAP, CDP-star luminescence, 100 mM DEA, 30 min; stronger effect = higher value; scale: 0 levamisole-inhibited, 1 vehicle-only enzyme; activation factor at 20 µM; P05186;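 active = activation factor of at least 2 at 20 µM, relative to controls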
ROCK2 inh: inhibitors of human Rho kinase 2; inhibition, % at 6 µM; 60,000 tested, 0.35% active; O75116; AID 604; purified ROCK2, Kinase-Glo ATP depletion luminescence;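 active = inhibition above the screen-wide mean inhibition plus 3 SD, cut at about 18% in these data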
Target sequence (O75116 whole entry, looked up): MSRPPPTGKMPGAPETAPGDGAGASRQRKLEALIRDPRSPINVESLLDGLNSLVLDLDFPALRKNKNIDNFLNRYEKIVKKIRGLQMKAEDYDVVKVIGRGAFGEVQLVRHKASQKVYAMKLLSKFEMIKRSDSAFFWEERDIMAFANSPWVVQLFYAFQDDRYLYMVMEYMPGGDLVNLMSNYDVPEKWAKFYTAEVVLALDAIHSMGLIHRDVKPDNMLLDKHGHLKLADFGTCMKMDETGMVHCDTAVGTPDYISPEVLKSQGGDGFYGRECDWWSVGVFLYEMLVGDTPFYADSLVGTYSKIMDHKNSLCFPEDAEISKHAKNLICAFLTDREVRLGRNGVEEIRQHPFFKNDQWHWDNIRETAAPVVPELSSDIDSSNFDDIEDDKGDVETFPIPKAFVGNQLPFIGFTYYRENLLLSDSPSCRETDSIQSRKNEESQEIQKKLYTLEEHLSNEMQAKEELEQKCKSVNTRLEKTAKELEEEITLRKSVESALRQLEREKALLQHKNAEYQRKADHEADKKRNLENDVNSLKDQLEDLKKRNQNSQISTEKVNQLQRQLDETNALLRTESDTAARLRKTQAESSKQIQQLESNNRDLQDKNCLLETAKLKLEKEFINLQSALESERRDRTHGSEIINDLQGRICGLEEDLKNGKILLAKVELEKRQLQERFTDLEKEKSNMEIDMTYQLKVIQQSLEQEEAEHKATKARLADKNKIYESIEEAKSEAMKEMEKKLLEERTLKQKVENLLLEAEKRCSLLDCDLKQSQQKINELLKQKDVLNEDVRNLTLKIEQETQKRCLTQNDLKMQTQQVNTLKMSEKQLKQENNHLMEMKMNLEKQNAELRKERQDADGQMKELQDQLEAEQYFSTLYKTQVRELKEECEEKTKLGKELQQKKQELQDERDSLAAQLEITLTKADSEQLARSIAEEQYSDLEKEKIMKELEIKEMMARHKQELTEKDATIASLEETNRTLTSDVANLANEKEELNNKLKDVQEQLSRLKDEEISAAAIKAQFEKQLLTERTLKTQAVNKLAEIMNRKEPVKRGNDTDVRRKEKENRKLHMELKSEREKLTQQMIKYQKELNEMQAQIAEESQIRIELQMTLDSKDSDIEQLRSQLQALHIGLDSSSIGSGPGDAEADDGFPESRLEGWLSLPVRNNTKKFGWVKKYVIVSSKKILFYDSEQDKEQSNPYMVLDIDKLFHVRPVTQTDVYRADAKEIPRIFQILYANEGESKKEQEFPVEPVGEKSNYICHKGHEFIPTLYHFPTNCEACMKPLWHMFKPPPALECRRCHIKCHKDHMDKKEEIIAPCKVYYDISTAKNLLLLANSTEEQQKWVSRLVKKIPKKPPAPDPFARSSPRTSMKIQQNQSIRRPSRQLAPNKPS
PKA inh: blocks human protein kinase A activity; 65,000 tested, 0.1% active; inhibition, % at 6 µM; PKA Kemptide phosphorylation, Kinase-Glo ATP luminescence;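 active = inhibition above the screen-wide mean inhibition plus 3 SD, cut at about 21% in these data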
Of the large screens only hits and unclear results are named; the others gave an inactive call.

CN1C(=O)CSc2ccc(NC(=O)NCc3ccco3)cc21	none (no result: ROCK2 inh)
Cc1cccc(N2CCN(C(=O)c3cc4c(C)nc5ccccc5c4o3)CC2)c1C	none
O=C(c1cccc(N2C(=O)C3CC=CCC3C2=O)c1)N1CCCCCC1 (stereo not given)	none
Cc1cnn(C(=S)NCC2CCCO2)c1 (stereo not given)	none
O=S(=O)(c1cccc2cnccc12)N1CCCNCC1	none (no result: ROCK2 inh, PKA inh)
Cc1cccc(NC(=O)CSc2n[nH]c(-c3ccncc3)n2)c1	PKA inh 21.2
O=C(Nc1ccncc1)Nc1ccc(F)cc1F	ROCK2 inh 22.7
Cc1nc(NCc2ccco2)c2c3c(sc2n1)CCC3	none
CN(CCO)c1ncnc2nc[nH]c12	ROCK2 inh 37.0
CCOc1ccccc1C1CC(c2ccc(Br)cc2)Nc2nc(N)nn21 (stereo not given)	none
C=CCc1cccc2cc(C(=O)N(CC)CC)c(=O)oc12	none
c1nc(NC2CCCCC2)c2[nH]cnc2n1	ROCK2 inh 34.3, PKA inh 39.1
CCOc1ccc(C2N(c3ccc(F)cc3)C(=O)C3CCCN32)cc1OC (stereo not given)	none
Nc1nonc1-n1nncc1-c1ccccc1	PKA inh 28.3 (no result: ROCK2 inh)
CC(C)CC(c1nnnn1Cc1ccccc1)N1CCN(C(=O)c2ccco2)CC1 (stereo not given)	none
N#Cc1c(/N=C/c2cccs2)sc2c1CCC2	none
O=C(CSc1n[nH]c(-c2ccncc2)n1)c1ccccc1	ROCK2 inh 105.1, PKA inh 43.1
CCCN1C(=O)c2cc(C(=O)NCc3cccs3)ccc2C1O (stereo not given)	none
Cc1ccc2[nH]c3c(NCc4ccco4)ncnc3c2c1	none
N#CC1=C(N)Oc2cc(O)ccc2C1c1cccs1 (stereo not given)	none
CCC(=O)Nc1ccc2nc(C)n(CC(=O)Nc3ccccc3)c(=O)c2c1	none
CCOc1cccc2cc(-c3csc(NC(=O)CCC(=O)N4CCN(C)CC4)n3)c(=O)oc12	none
CN(C)CCCC1(c2ccc(F)cc2)OCc2cc(C#N)ccc21 (stereo not given)	none
COC(=O)c1cccc2c1-c1ccccc1/C2=N/O	ROCK2 inh 19.5
O=C(CSc1nnc(Cn2c(=O)sc3ccccc32)n1-c1ccccc1)Nc1nccs1	none
CCc1nc(SCc2cc(Cl)ccc2OC)n[nH]1	none
Brc1ccc2[nH]ncc2c1	ROCK2 inh 29.8
CCOc1ccc2nc(N3CCOCC3)nc(C)c2c1	none
Cc1ccccc1NC(=O)Cn1c(C)nc2ccc(NC(=O)C3CC3)cc2c1=O	ROCK2 inh 18.9
CC(O)CNc1ncnc2nc[nH]c12 (stereo not given)	none (no result: ROCK2 inh)
Nc1[nH]nc2nc(N3CCCC3)nc(-c3ccccc3)c12	PKA inh 25.6 (no result: ROCK2 inh)
Fc1ccccc1Cn1nnc2c(-n3ccnc3)ncnc21	ROCK2 inh 27.2, PKA inh 24.1
CC(c1ccco1)N(C(=O)CSc1ccc(Br)cc1)c1ccccn1 (stereo not given)	none
CN(C)c1ccc(-c2ccncc2)cc1	ROCK2 inh 19.3
Cn1c2ccccc2c2cnn(CC(=O)N3CCN(c4ncccn4)CC3)c(=O)c21	none
COc1ccc(S(=O)(=O)N(CC(=O)NCc2ccco2)C2CCCCC2)cc1OC	none
Cc1ccc(S(=O)(=O)NCCc2ccncc2)cc1	none
Cc1ccc(S(=O)(=O)NCCCOC(=O)Nc2ccncc2)cc1	ROCK2 inh 23.3
CCN1CCc2nc(NC(=O)Cc3ccc4c(c3)OCCO4)sc2C1	none (no result: ROCK2 inh)
CN(C(=O)c1cccc(N2C(=O)C3CC=CCC3C2=O)c1)C1CCCCC1 (stereo not given)	ROCK2 inh 21.3
CCOC(=O)Cc1csc(SCc2nc3ccccc3c(=O)[nH]2)n1	none
O=C(Nc1ccc2c(c1)OCO2)C1CCN(S(=O)(=O)c2cccc3cccnc23)CC1	none
CCOc1ccc2nc3ccc4[nH]onc4c3c2c1	PKA inh 34.9
CCc1ccc(C2CC(c3ccc(C)cc3)n3nc(N)nc3N2)cc1 (stereo not given)	none
Nc1cccc(-n2nncc2-c2ccc(Cl)cc2)c1	none (no result: ROCK2 inh)
COc1ccc(CCC(=O)Nc2nc3c(s2)CN(C)CC3)cc1OC	ROCK2 inh 109.1
NC(=O)CN1CCN(c2ccccc2F)CC1	none
Cc1ccc(NC(=O)CS(=O)(=O)c2c[nH]c3ccccc23)c(C)c1	none (no result: ROCK2 inh)
O=C(CNS(=O)(=O)c1cccs1)N1CCc2ccccc2C1	none
Cc1c(C)n(C)c2ccc(C(=O)NCc3cccs3)cc12	ROCK2 inh 32.4
CC1CNCCN1S(=O)(=O)c1cccc2cnccc12 (stereo not given)	ROCK2 inh 107.1, PKA inh 46.0
COC(=O)c1ccc(NC(=O)CSc2n[nH]c(-c3ccncc3)n2)cc1	none
c1coc(CNc2ncnc3sc4c(c23)CCCCC4)c1	ROCK2 inh 18.5
N#Cc1c(/N=C/c2ccco2)sc2c1CCCCC2	ROCK2 inh 24.6
CN1C(=O)CSc2ccc(NC(=O)NCc3cccnc3)cc21	ROCK2 inh 57.8
COC(=O)C1C(=O)c2c([nH]c(C(=O)OCC3CCCO3)c2C)CC1C (stereo not given)	none
Clc1ccccc1Cn1nnc2c(N3CCCC3)ncnc21	none
CN(CC(=O)NCc1cccs1)S(=O)(=O)c1cccc2nsnc12	none
c1coc(CNc2ncnc3nc[nH]c23)c1	ROCK2 inh 25.2
N#CC1=C(N)Oc2cc(O)ccc2C1c1ccncc1 (stereo not given)	ROCK2 inh 20.9
Cc1cc(C)n2nc3nc(N4CCCC4)nc(-c4ccccc4)c3c2n1	none
Fc1ccccc1N1CCN(c2ncnc3[nH]ncc23)CC1	PKA inh 28.4
COc1cccc(CN(C)CC(=O)NC(=O)NCc2ccco2)c1	none
Cc1ccc2c(c1)c1c3n2CCN(C(=O)CN2CCN(C)CC2)C3CCC1 (stereo not given)	none
CN(C)c1ccc(-c2nnc(-c3ccc(S(=O)(=O)C(F)F)cc3)o2)cc1	none
CCOC(=O)C(NS(=O)(=O)c1ccc(Br)cc1)C(C)C (stereo not given)	none (no result: ROCK2 inh)
c1nc(NCC2CCCO2)c2[nH]cnc2n1 (stereo not given)	none (no result: ROCK2 inh)
COc1ccc(-c2nc(-c3cccs3)c(-c3cccs3)[nH]2)cc1O	none
O=C(Nc1cccc(Br)c1)c1ccn[nH]1	none
Nc1nc(-c2ccco2)nn1C(=O)CCc1ccccc1	none
O=C(Nc1ccc(F)cc1)Nc1ccc(Cl)cn1	none
CC1(C)C(=O)C2(CCCCC2)C(=O)OC1c1ccc(O)cc1 (stereo not given)	none
COC(=O)CSc1ccccc1C(=O)OC	none
Cc1ccc2c(c1)c1c3n2CCN(C(=O)Cn2c(-c4ccccc4)noc2=O)C3CCC1 (stereo not given)	ROCK2 inh 21.2
CCOC(=O)c1sc(N(Cc2ccccc2)C(=O)CSc2nnc(C3CC3)n2N)nc1C	none (no result: ROCK2 inh)
c1ccc(OCCCc2nc(-c3ccncc3)no2)cc1	ROCK2 inh 18.3
O=C(CSc1n[nH]c(-c2ccncc2)n1)NCCc1ccccc1	none
CCCOc1ccc(C2c3c(oc4ccccc4c3=O)C(=O)N2CCCN2CCOCC2)cc1 (stereo not given)	none
O=C(C1CCCN1C(=O)c1cccs1)N1CCc2ccccc21 (stereo not given)	none
Nc1nc2ccccc2n1C(=O)CCc1ccccc1	ROCK2 inh 146.2
c1ccc(OCCCc2nc(-c3ccccn3)no2)cc1	none
CC1CN(C(=O)c2cccs2)CCN1C(=O)c1cccs1 (stereo not given)	none
